Measurements as given in PubChem BioAssay (NCATS).
Results filed as inconclusive are left out. A call without a number means that no potency is given here. The source made the active and inactive calls. Calls come from the whole dose curve; as a rule, active = well fitted curve in the direction sought with a large enough effect; inconclusive = small, poorly fitted or top-dose-only effect, or another doubt; inactive = no such curve, though single readings can be large; an effect the other way counts as inactive or inconclusive.

Experiments:
[1] = biological target: Alpha-galactosidase (Coffea arabica) (UniProt Q42656); experiment: Counterscreen for Glucocerebrosidase Inhibitors: qHTS Assay for Coffee Bean alpha-Galactosidase at pH 4.5 (AID 957); note: series mostly up to about 77 µM
Method in brief: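 Fluorogenic read-out: 4-methylumbelliferone at Ex 365/Em 440 nm after NaOH/glycine stop (pH 10). Enzyme 2 nM, 4-MU-alpha-galactoside 80 uM, citrate buffer pH 4.5, 20 min RT; normalized to no-enzyme and enzyme controls.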

[2] = MultiTox-Fluor Cytotoxicity Assay - LYMP1-001 - Dead Cells (AID 946)
Method in brief: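 In this qHTS, 15 uM tetraoctylammonium bromide defined 100% and DMSO defined basal activity. Lymphoblastoid cells (LYMP1-001, 2500 per well) received compound for 16 hr at 37 C before a fluorogenic dead-cell substrate readout at 485/520 nm.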

[3] = MultiTox-Fluor Cytotoxicity Assay - LYMP1-002 - Live Cells (AID 955);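 note: cells exposed to compound for 16 hours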; note: potency is the fitted concentration of half-maximal effect
Method in brief: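 LYMP1-002 lymphoblastoid cells; 2500 cells/well; 16 hr compound exposure, 37 C; MultiTox-Fluor reagent 60 min RT; live-cell fluorescence Ex/Em=405/510; qHTS concentration-response, Hill-equation AC50; tetraoctylammonium bromide positive control.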

[4] = MultiTox-Fluor Cytotoxicity Assay - LYMP1-002 - Dead Cells (AID 960);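 note: cells exposed to compound for 16 h at 37 °C; nearly all actives have a fitted effect of over 60% in size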
Method in brief: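 Readout: fluorescence at 485/520 from cell-impermeant bis-AAF-R110 cleaved by proteases leaking from damaged cells. LYMP1-002 lymphoblastoid line, 16 hr compound treatment at 37 C, concentration-response in qHTS format; Hill-equation AC50 values.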

[5] = MultiTox-Fluor Cytotoxicity Assay - LYMP1-003 - Dead Cells (AID 961);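 note: cells exposed to compound for 16 h at 37 °C; nearly all actives have a fitted effect of over 70% in size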; note: potency is the fitted concentration of half-maximal effect
Method in brief: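 Acute toxicity is scored as increased dead-cell protease activity in human lymphoblastoid LYMP1-003 cells after 16 h compound exposure in complete culture medium. Activity is normalized to DMSO basal and 15 uM tetraoctylammonium bromide as full response.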

[6] = MultiTox-Fluor Cytotoxicity Assay - LYMP1-003 - Live Cells (AID 962);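 note: cells exposed to compound for 16 hours at 37 °C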; note: potency is the fitted concentration of half-maximal effect
Method in brief: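 Readout: live-cell fluorescence (Ex/Em=405/510) from GF-AFC cleavage after 60 min MultiTox-Fluor reagent at room temperature. Lymphoblastoid LYMP1-003 cells, 16 hr compound treatment, 37 C. Concentration-response fitted to standard Hill equation for AC50.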

[7] = Cell Viability - LYMP1-003 - Assay at 24 hr (AID 963); note: potency is the fitted concentration of half-maximal effect
Method in brief: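 CellTiter-Glo luminescence (intracellular ATP) read after 24 hr, 37 C compound exposure of 2500 LYMP1-003 human lymphoblastoid cells/well in complete medium; qHTS concentration series; AC50 via standard Hill equation.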

[8] = Cell Viability - LYMP1-003 - Assay at 40 hr (AID 964); note: nearly all actives have a fitted effect of over 60% in size; note: potency is the fitted concentration of half-maximal effect
Method in brief: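 LYMP1-003 lymphoblastoid cells, 2500/well; 5 hr preincubation, 40 hr compound exposure, 37 C; CellTiter-Glo 30 min RT; luminescence; Hill-fit AC50. Positive control tetraoctylammonium bromide.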

Sequence of Alpha-galactosidase (Coffea arabica) (Q42656 whole entry, looked up): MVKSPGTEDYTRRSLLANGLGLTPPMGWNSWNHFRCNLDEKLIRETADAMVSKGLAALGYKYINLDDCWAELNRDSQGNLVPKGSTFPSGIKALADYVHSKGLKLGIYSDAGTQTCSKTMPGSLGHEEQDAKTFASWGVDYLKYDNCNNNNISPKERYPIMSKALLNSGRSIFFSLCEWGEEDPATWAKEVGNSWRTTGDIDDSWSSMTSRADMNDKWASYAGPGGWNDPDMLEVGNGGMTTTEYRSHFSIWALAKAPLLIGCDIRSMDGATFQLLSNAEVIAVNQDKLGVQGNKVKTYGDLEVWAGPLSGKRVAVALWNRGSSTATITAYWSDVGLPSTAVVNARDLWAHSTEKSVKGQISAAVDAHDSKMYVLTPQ

For `CCOC(=O)C1=C[C@@]2(CC)CCCN3CCc4c(n1c1ccccc41)[C@H]32`, the outcome [1] was “inactive”.

For `Cc1cccc(C#Cc2ccccc2)n1`, the outcome [1] was “inactive”.

With `C1CCC(NC2CCCCC2)CC1` the outcome [2] was “inactive”, the Potency [3] was “inactive” and the outcome [4] was “inactive”. For the same molecule, the Potency [5] was “inactive”, the Potency [6] was “inactive” and the Potency [7] was “inactive”. The Potency [8] was “inactive”.

In the case of `NCCS`, the outcome [1] is reported as “inactive”.

In the case of `CCCCC(CC)COC(=O)c1ccccc1C(=O)OCC(CC)CCCC` (stereo not given), the outcome [2] is reported as “inactive”, the Potency [3] is reported as “inactive” and the Potency [5] is reported as “inactive”. The Potency [6] was “inactive”, the Potency [7] was “inactive” and the Potency [8] was “inactive”.

In the case of `Nc1ccc([N+](=O)[O-])cc1`, the outcome [2] is reported as “inactive”, the Potency [3] is reported as “inactive” and the outcome [4] is reported as “inactive”. For the same molecule, the Potency [5] was “inactive”, the Potency [6] was “inactive” and the Potency [7] was “inactive”. For the same molecule, the Potency [8] was “inactive”.

In the case of `Cc1cc(O)ccc1Cl`, the outcome [2] is reported as “inactive”, the Potency [3] is reported as “inactive” and the outcome [4] is reported as “inactive”. The Potency [5] was “inactive”, the Potency [6] was “inactive” and the Potency [7] was “inactive”. For the same molecule, the Potency [8] was “inactive”.

In the case of `Nc1ccc(Cl)cc1N`, the outcome [2] is reported as “inactive”, the Potency [3] is reported as “inactive” and the outcome [4] is reported as “inactive”. The Potency [5] was “inactive”, the Potency [6] was “inactive” and the Potency [7] was “inactive”. The Potency [8] was “inactive”.

For `CC#C[C@]1(O)CC[C@H]2[C@@H]3CCC4=CC(=O)CCC4=C3[C@H](c3ccc(N(C)C)cc3)C[C@@]21C`, the outcome [1] was “inactive”.

With `COC(C)(C)CCCC(C)C/C=C/C(C)=C/C(=O)OC(C)C` (stereo not given) the outcome [2] was “inactive”, the Potency [3] was “inactive” and the outcome [4] was “inactive”. The Potency [5] was “inactive”, the Potency [6] was “inactive” and the Potency [7] was “inactive”. The Potency [8] was “inactive”.

With `CC(=O)Oc1ccccc1C(=O)O` the outcome [1] was “inactive”.

For `CCc1c(C)[nH]c2c1C(=O)C(CN1CCOCC1)CC2` (stereo not given), the outcome [1] was “inactive”.

For `CCN1CCc2nc(N)oc2CC1`, the outcome [1] was “inactive”.

In the case of `CC(=O)[O][Hg][c]1ccccc1`, the Potency [3] is reported as 3.16 µM (active), the outcome [4] is reported as “inactive” and the Potency [5] is reported as 2.51 µM (active). The Potency [6] was 3.16 µM (active), the Potency [7] was 3.16 µM (active) and the Potency [8] was 1.58 µM (active).

For `CC(C)c1ccc2c(c1)c(SC(C)(C)C)c(CC(C)(C)C(=O)O)n2Cc1ccc(Cl)cc1`, the outcome [1] was “inactive”.
